According to PubChem BioAssay (EPA / NIEHS):
Records with an inconclusive call do not appear. The source made the active and inactive calls. How the source made its calls: active means hit-call score of the fitted dose curve at least 0.9, where 1 is the maximum; inconclusive means response in the unintended direction; inactive means score below 0.9.

Molecular target: human Vascular Endothelial Growth Factor Receptor 2 (VEGFR2), KDR (gene 3791) (UniProt P35968)
Assay: NVS_ENZ_hVEGFR2: NovaScreen (NVS) Enzymatic Assay for human Vascular Endothelial Growth Factor Receptor 2 (VEGFR2) (AID 2283230)
How it was run: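 Cell-free recombinant VEGFR2 kinase, fluorescent substrate with electrophoretic mobility-shift separation; read 1 h after dosing. Screened at 25 uM in duplicate, hits to concentration-response up to 50 uM; loss-of-signal versus DMSO.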

Sequence of human Vascular Endothelial Growth Factor Receptor 2 (VEGFR2), KDR (gene 3791) (P35968 whole entry, looked up): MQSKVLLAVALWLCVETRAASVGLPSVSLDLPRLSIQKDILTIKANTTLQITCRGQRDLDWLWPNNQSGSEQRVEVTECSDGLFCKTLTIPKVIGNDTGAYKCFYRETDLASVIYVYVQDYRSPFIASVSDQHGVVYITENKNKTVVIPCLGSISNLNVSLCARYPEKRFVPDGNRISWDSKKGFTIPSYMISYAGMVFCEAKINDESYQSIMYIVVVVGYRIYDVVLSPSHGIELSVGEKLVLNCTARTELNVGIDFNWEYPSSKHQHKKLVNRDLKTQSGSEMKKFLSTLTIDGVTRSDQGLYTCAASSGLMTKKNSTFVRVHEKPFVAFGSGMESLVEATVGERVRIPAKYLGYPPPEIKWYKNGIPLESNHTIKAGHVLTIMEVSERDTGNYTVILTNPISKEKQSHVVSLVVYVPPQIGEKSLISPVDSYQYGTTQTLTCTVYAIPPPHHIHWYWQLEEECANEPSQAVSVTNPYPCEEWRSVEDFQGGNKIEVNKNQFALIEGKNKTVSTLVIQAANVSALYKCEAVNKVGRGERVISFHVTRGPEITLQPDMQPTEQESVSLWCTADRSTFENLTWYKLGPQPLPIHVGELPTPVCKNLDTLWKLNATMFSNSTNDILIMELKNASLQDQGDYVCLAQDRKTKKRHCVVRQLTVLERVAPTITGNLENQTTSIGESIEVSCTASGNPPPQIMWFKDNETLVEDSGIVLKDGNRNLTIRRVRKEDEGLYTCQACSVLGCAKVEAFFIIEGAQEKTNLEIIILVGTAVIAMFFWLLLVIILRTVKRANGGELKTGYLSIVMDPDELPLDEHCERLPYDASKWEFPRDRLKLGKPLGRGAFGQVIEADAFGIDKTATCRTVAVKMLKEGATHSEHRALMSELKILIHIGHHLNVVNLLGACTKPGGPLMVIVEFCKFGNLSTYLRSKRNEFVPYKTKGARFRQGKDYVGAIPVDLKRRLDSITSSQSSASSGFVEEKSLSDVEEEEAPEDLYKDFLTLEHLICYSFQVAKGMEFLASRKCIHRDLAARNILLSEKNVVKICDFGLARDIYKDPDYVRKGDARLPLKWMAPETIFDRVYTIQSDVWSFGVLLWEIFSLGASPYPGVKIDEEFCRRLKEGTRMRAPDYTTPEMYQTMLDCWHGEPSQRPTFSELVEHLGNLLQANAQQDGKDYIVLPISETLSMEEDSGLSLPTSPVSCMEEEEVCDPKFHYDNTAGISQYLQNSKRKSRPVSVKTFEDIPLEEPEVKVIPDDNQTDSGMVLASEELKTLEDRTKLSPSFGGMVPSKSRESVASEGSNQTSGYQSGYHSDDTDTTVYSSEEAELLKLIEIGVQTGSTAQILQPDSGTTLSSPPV

| Structure (SMILES) | outcome | AC50 |
| --- | --- | --- |
| CC1=C2C[C@H]3[C@@H](CC=C4C[C@@H](O)CC[C@@]43C)[C@@H]2CC[C@]12O[C@@H]1C[C@H](C)CN[C@H]1[C@H]2C | inactive | – |
| ClC(Cl)=C(c1ccc(Cl)cc1)c1ccc(Cl)cc1 | inactive | – |
| CCCCCCCCCC[N+](C)(C)CCCCCCCCCC | – | 26 µM (active) |
| Clc1ccc(C(c2ccccc2Cl)C(Cl)(Cl)Cl)cc1 (stereo not given) | inactive | – |
| CC(C)(c1ccccc1)c1ccc(O)cc1 | inactive | – |
| CCCN(CCC)N=O | inactive | – |
| CCOC(=O)C(O)(c1ccc(Cl)cc1)c1ccc(Cl)cc1 | inactive | – |
| CCC(C)c1cc([N+](=O)[O-])cc([N+](=O)[O-])c1O (stereo not given) | inactive | – |
| O=S(=O)(O)C(F)(F)C(F)(F)C(F)(F)C(F)(F)C(F)(F)C(F)(F)F | inactive | – |

Molecular target: sheep Cyclooxygenase-2 (Cox2), PTGS2 (gene 443460) (UniProt P79208)
Assay: NVS_ENZ_oCOX2: NovaScreen (NVS) Enzymatic Assay for sheep Cyclooxygenase-2 (Cox2) (AID 2283231)
How it was run: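 Compounds were first run at 25 uM in duplicate against tissue-extracted ovine COX-2; those passing a preset inhibition threshold went to singleton concentration-response testing with a 50 uM maximum. Read-out: absorbance at 0.66 hour.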

Sequence of sheep Cyclooxygenase-2 (Cox2), PTGS2 (gene 443460) (P79208 whole entry, looked up): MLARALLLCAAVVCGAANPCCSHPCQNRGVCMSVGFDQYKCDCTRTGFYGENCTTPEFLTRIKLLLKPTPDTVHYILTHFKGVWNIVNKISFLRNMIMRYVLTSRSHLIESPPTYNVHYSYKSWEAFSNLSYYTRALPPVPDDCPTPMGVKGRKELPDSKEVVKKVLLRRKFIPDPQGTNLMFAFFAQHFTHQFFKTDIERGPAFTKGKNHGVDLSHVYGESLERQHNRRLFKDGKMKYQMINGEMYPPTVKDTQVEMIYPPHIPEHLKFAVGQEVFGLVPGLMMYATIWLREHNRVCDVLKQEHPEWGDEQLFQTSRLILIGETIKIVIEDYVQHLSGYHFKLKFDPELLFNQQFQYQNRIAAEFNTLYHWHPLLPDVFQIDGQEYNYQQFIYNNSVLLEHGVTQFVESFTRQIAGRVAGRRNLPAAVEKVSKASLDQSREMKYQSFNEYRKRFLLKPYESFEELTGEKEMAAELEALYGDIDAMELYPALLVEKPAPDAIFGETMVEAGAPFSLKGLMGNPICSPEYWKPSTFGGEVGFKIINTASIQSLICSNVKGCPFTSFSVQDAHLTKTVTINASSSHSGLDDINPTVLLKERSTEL

| Structure (SMILES) | outcome | AC50 |
| --- | --- | --- |
| CCC(=O)O[C@H]1CC[C@H]2[C@@H]3CCC4=CC(=O)CC[C@]4(C)[C@H]3CC[C@]12C | inactive | – |
| Clc1ccc(Cl)cc1 | – | 15.8 µM (active) |
| N#Cc1ccc(N(CC(N)=O)CC(F)(F)F)cc1C(F)(F)F | – | 6.58 µM (active) |
| Cc1ccc(O)c(C)c1 | – | 18.4 µM (active) |
| Cc1cccc(C)c1N | inactive | – |

Molecular target: rat Catechol-O-Methyl Transferase (COMT), Comt (gene 24267) (UniProt P22734)
Assay: NVS_ENZ_rCOMT: NovaScreen (NVS) Enzymatic Assay for rat Catechol-O-Methyl Transferase (COMT) (AID 2283235)
How it was run: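 Cell-free enzyme activity with protein extracted from rat dorsal striatum, measured by HPLC with absorbance detection. Compounds screened at 25 uM in duplicate; actives then run in concentration-response up to 50 uM, loss of signal versus DMSO.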

Sequence of rat Catechol-O-Methyl Transferase (COMT), Comt (gene 24267) (P22734 whole entry, looked up): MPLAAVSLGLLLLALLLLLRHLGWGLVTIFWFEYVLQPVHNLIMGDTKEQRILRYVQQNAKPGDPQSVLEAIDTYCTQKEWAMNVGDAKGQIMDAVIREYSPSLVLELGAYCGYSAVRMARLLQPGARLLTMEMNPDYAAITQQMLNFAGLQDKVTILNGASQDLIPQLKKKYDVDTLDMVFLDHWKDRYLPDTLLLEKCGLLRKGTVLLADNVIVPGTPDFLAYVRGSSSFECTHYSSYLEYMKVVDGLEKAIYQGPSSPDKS

| Structure (SMILES) | outcome | AC50 |
| --- | --- | --- |
| Cc1ccccc1CO[C@@H]1C[C@@]2(C(C)C)CC[C@]1(C)O2 | inactive | – |
| CCC(C)(CC)c1cc(NC(=O)c2c(OC)cccc2OC)on1 | inactive | – |
| CCC(C)c1cc([N+](=O)[O-])cc([N+](=O)[O-])c1O (stereo not given) | – | 1.1 µM (active) |

Molecular target: rat Monoamine Oxidase, MAO-B, Central (MAOBC), Maob (gene 25750) (UniProt P19643)
Assay: NVS_ENZ_rMAOBC: NovaScreen (NVS) Enzymatic Assay for rat Monoamine Oxidase, MAO-B, Central (MAOBC) (AID 2283238)
Method: NVS_ENZ_rMAOBC is a biochemical, single-readout assay that uses extracted gene-proteins from Rat brain in a tissue-based cell-free assay. Measurements were taken 1.17 hours after chemical dosing in a 96-well plate.NVS_ENZ_rMAOBC is one of one assay component(s) measured or calculated from the NVS_ENZ_rMAOBC assay. It is designed to make measurements of enzyme activity, a form of enzyme reporter, as detected with scintillation counting signals by Lysate-based radiodetection technology.Data from the assay component NVS_ENZ_rMAOBC was analyzed into 1 assay endpoint. This assay endpoint, NVS_ENZ_rMAOBC, was analyzed in the positive analysis fitting direction relative to DMSO as the negative control and baseline of activity. Using a type of enzyme reporter, loss-of-signal activity can be used to understand changes in the enzymatic activity as they relate to the gene Maob. Furthermore, this assay endpoint can be referred to as a primary readout, because this assay has produced multiple assay endpoints where this one serves a enzymatic activity function. To generalize the intended target to other relatable targets, this assay endpoint is annotated to the oxidoreductase intended target family, where the subfamily is monoamine oxidase.
Binding assays used specific radioligands (tritiated, iodinated) with non-radioactive competitive displacement ligands in agonist or antagonist protocols (as indicated) and various reference compounds and inhibitors to titrate specific binding to receptors and transporters. Most enzyme assays (CYPs, kinases, phosphatases, proteases, HDACs) used recombinant protein and specific substrates (fluorescence mostly, some colorimetric and radioactive) and inhibitors, followed by a biochemical separation of substrate and product. All assays for the biochemical HTS were initially run in duplicate at a single concentration (10 uM for CYP450 assays and 25 uM for all others). Assay-chemical combinations meeting a pre-defined threshold (e.g., 30% inhibition and other criteria defined below) were then run in singleton concentration-response format with maximum concentration of 20 uM for CYPs and 50 uM for all others. Each assay was run with positive and negative controls, and concurrent controls on every plate. The follow-up (secondary) screen tested active chemical-pairs in concentration series, as well as a few additional assays not tested in the primary screen, some selected negative inactives, and several cases re-run in the concentration series for confirmatory purposes.

Sequence of rat Monoamine Oxidase, MAO-B, Central (MAOBC), Maob (gene 25750) (P19643 whole entry, looked up): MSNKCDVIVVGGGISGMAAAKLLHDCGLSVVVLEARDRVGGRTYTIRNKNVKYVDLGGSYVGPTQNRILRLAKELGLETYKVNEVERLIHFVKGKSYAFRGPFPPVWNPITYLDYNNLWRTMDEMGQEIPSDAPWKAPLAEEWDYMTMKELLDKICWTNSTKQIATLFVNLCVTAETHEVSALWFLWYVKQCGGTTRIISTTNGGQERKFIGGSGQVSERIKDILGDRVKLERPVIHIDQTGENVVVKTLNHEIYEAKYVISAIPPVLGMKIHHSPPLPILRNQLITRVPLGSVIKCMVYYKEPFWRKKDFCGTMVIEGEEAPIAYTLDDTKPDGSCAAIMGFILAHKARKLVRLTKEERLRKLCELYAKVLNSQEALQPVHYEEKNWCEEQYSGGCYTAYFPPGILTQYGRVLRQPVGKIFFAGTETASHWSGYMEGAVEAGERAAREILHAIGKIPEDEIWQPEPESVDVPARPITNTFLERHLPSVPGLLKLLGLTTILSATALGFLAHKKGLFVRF

| Structure (SMILES) | AC50 | outcome |
| --- | --- | --- |
| Cc1cc(O)ccc1Cl | 13.6 µM (active) | – |
| CCOCCOC(C)=O | – | inactive |
| Oc1ccc(Cl)cc1Cl | 7.6 µM (active) | – |
| CC(C)(c1ccccc1)c1ccc(O)cc1 | – | inactive |
| CC(C)(O)C(=O)Nc1ccc([N+](=O)[O-])c(C(F)(F)F)c1 | 12.1 µM (active) | – |

Molecular target: sheep Cyclooxygenase-1 (Cox1), PTGS1 (gene 443551) (UniProt P05979)
Assay: NVS_ENZ_oCOX1: NovaScreen (NVS) Enzymatic Assay for sheep Cyclooxygenase-1 (Cox1) (AID 2283239);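 further: actives reduce cyclooxygenase activity so potencies are for inhibitors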
How it was run: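 COX1 from ovine seminal vesicles, activity read colorimetrically about 0.66 h after dosing. Primary screen in duplicate at 25 uM; actives retested in concentration series; loss of signal fitted versus DMSO.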

Sequence of sheep Cyclooxygenase-1 (Cox1), PTGS1 (gene 443551) (P05979 whole entry, looked up): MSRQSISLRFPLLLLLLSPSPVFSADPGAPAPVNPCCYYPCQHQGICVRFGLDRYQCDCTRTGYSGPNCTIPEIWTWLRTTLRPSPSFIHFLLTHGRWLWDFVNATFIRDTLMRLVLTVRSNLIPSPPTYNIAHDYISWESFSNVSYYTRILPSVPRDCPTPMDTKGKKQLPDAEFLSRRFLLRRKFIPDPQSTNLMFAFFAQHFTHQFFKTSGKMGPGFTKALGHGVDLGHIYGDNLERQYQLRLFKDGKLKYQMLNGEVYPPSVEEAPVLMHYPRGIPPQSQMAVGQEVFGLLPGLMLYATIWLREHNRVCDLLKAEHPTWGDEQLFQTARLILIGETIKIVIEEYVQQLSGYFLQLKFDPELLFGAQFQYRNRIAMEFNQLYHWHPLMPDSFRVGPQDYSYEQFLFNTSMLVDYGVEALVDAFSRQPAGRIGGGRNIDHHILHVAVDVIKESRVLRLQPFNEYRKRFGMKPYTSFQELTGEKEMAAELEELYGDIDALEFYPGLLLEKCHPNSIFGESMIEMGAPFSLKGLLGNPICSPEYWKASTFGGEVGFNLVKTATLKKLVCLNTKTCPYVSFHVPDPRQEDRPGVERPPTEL

| Structure (SMILES) | outcome |
| --- | --- |
| ClC(Cl)=C(c1ccc(Cl)cc1)c1ccc(Cl)cc1 | inactive |
| Clc1ccc(C(c2ccccc2Cl)C(Cl)(Cl)Cl)cc1 (stereo not given) | inactive |
| CCCCCCCCCc1ccc(O)cc1 | inactive |
